Screening results as filed in PubChem BioAssay.
Shown are actives, neighbours in structure and some others; about 5.5% of the full set was active somewhere.
Six1-Eya2 blk – inhibitors of human Six1/Eya2 interaction. activity change, % (concentration not given with the values). Q15475+O00167. AID 651725. AlphaScreen GST-Six1/His-Eya2 binding, biochemical; stronger effect = lower value. hit rate 0.56% among 360,000; in the data active = activity change below about -65%; inconclusive = mostly about -30% to -63%; also: % is scaled to controls: 0 for no effect and ±100 for the full control effect
Target sequence (O00167 whole entry, looked up): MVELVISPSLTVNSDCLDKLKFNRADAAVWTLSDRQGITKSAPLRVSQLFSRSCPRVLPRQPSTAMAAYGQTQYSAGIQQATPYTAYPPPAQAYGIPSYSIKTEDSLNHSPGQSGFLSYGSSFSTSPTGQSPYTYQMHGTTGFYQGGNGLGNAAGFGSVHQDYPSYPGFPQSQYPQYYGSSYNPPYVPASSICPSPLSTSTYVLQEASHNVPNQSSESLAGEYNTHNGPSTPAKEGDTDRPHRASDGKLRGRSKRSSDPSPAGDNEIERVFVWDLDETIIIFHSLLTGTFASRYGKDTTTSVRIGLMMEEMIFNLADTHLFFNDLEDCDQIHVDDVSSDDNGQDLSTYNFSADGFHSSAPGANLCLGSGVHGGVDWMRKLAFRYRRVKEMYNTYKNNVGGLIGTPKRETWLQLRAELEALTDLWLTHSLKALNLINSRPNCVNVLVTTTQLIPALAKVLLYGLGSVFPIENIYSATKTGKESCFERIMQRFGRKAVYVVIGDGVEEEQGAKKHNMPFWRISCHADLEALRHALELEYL
Target sequence (Q15475 whole entry, looked up): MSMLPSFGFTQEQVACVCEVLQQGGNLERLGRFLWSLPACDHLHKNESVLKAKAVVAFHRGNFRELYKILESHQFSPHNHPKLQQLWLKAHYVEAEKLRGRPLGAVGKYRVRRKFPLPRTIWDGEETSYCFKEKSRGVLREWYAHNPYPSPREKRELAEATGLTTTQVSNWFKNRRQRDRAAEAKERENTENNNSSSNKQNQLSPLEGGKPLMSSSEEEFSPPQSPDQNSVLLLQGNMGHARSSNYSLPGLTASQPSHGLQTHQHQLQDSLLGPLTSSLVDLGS
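GST-Six1 + His-Eya2 (5X stock: 250/500 nM); Tris pH 8.0, 300 mM NaCl, 0.05% BSA, 0.02% Tween 20; GSH donor/Ni acceptor beads; 1 h 37 °C dark; AlphaScreen readout.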
MBNL1-CUG inh – inhibitors of human MBNL1 binding to CUG repeat RNA | Q9NR56 | TR-FRET MBNL1-His/biotin-(CUG)12 binding, 665/545 ratio | Potency, µM (highest dose often 57.5 µM), inactives show top-dose activity change, negative = inhibition, actives largely listed as inhibitors | hit rate 0.036% among 280,000; active = well fitted inhibition curve with a large enough effect in the signal ratio, with a control signal flat, not every such curve was filed as active; inconclusive = small, poorly fitted or top-dose-only effect, or effect the other way, or a change in a side signal; inactive = no such curve, though single readings can be large or run the other way; the % refers to the signal ratio; also: potency is read from the fitted curve at half-maximal effect; % is scaled to controls: 0 for no effect and ±100 for the full control effect
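Ratiometric TR-FRET (665 over 545 nm, excitation 340 nm) tracks disruption of MBNL1-His/biotin-(CUG)12 complex after 60 min at room temperature, with compounds at 92 nM to 58 uM final.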
CBFb-RUNX1 inh – inhibitors of human CBF-beta and RUNX1 interaction. 230,000 tested, under 10 active. AlphaScreen CBFb-His/RUNX1-biotin binding, biochemical. Potency, µM (titrated, usually from 59.8 µM), for the others: at the highest dose activity, negative = inhibition, actives largely listed as inhibitors; also: % of control where 0% means no effect
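Compounds were screened at multiple concentrations against a preformed CBF-beta(His)/RUNX1(biotin) complex (30 nM of each) for 15 min at room temperature, followed by 90 min with nickel and streptavidin beads and AlphaScreen reading.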
CtBP-E1A blk – blocks the CtBP interaction with E1A; AlphaScreen GST-E1A/His-CtBP binding, 1536-well; stronger effect = lower value; activity change, % (test concentration not listed); hit rate 0.49% among 340,000; AID 651724; in the data active = activity change below about -65%; inconclusive = mostly about -30% to -63%; also: % is scaled to controls: 0 for no effect and ±100 for the full control effect
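Homogeneous bead-based format: GST-tagged E1A captured on glutathione donor beads, His-tagged CtBP on nickel acceptor beads; compounds precede bead addition by 2 h at 37 °C.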
RORgamma inh – ROR gamma (mouse) transcription inhibition | hit rate 5.4% among 310,000 | AID 2551 | Potency, µM (highest dose often 53.6 µM), for inactives: at the highest dose activity change, negative = inhibition, hits mostly inhibitors | P51450 | Drosophila S2 Gal4-RORgamma UAS-luciferase reporter, 20 h; also: potency is read from the fitted curve at half-maximal effect; % is scaled to controls: 0 for no effect and ±100 for the full control effect; nearly all actives have a fitted effect of over 60% in size
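Schneider cells (Drosophila), stable Gal4 DBD–ROR gamma + UAS-luc; 1 hr cmpd preincubation; Cu2+ induction 700 uM final; 20 hr ambient; luminescence.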
Gal4-VP16 FLuc – inhibits Gal4-VP16 luciferase reporter, ROR gamma counter-screen | Potency, µM (doses to about 53.6 µM), without a hit: at the top dose activity, negative = inhibition, hits mostly inhibitors | Drosophila S2 Gal4-VP16 UAS-luciferase, luminescence, 20 h | hit rate 3.5% among 310,000;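 also: Gal4-VP16 expression switched on by copper sulfate through the metallothionein promoter; potency is read from the fitted curve at half-maximal effect; % is scaled to controls: 0 for no effect and ±100 for the full control effect; nearly all actives have a fitted effect of over 50% in size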
Active calls of the source: *; ? = inconclusive; . = no result shown; [ ] = remark or other dose. Unless noted, calls follow the shape of the dose curve; as a rule, active = well fitted curve in the direction sought with a large enough effect; inconclusive = small, poorly fitted or top-dose-only effect, or another doubt; inactive = no such curve, though single readings can be large; an effect the other way counts as inactive or inconclusive.

SMILES	Six1-Eya2 blk	MBNL1-CUG inh	CBFb-RUNX1 inh	CtBP-E1A blk	RORgamma inh	Gal4-VP16 FLuc
O=c1c2cn[nH]c2[nH]c(=S)n1-c1ccccc1Cl	4	-2%	-25%	-18	10µM*	-1%
CC1(C(=O)NS(=O)(=O)c2ccccc2Cl)CCN1C(=O)c1ccco1 (configuration not stated)	12	.	.	1	.	.
O=[N+]([O-])c1cc2c(cc1CN1CCN(CCOCCO)CC1)OCO2	7	?	.	.	-12%	-12%
O=C(CN1C(=O)C2CC=CCC2C1=O)OCC(=O)c1ccc(Cl)c([N+](=O)[O-])c1 (configuration not stated)	6	?	.	10	-39%	35µM*
O=c1[nH]c(Sc2ccc([N+](=O)[O-])cc2[N+](=O)[O-])nc2ccccc12	3	.	.	.	.	.
CN1CCN(NC(=O)c2ccc(COc3ccccc3Br)o2)CC1	0	-4%	16%	0	0%	-2%
CCC(C)(C)n1nnnc1C(c1cccnc1)N1CCCc2ccccc21 (configuration not stated)	0	-10%	2%	1	1%	-25%
CC(C)NC(=S)N/N=C/c1cccs1	-4	13%	-13%	-1	0.79µM*	1.1µM*
O=C(NCCO)C(=O)NCC1OCCCN1S(=O)(=O)c1ccc2c(c1)OCCO2 (configuration not stated)	-2	-2%	.	0	-23%	-8%
CC(/C=C\C=C\c1ccccc1)=N\NC(=O)c1cncc(Br)c1	-7	18%	7%	1	4.5µM*	6.3µM*
CCC(c1nnc(SCC(=O)Nc2cc(C)on2)o1)N(C)C (configuration not stated)	?	.	.	-91*	.	.
CCOc1ccccc1NC(=O)/C(C#N)=C/c1c(C)nn(-c2ccc(F)cc2)c1Cl	-3	.	-3%	-20	0%	-10%
CCCCN(C(=O)c1ccc(NC2CC2)c([N+](=O)[O-])c1)c1c(N)n(CCCC)c(=O)[nH]c1=O	-4	.	.	-3	.	.
Cc1cc(C(C)(C)C)oc1C(=O)N(CC(=O)NC1CCCC1)c1c(C)cccc1C	-6	?	13%	-3	-27%	-5%[0.365 µM]
O=C(N/N=C/c1cc(Br)cc(Cl)c1O)c1ccc2c(c1)OCO2	-81*	.	.	-83*	.	.
Clc1ccc(/C=N/NC2=Nc3cccc4cccc2c34)cc1	-12	0%	-14%	-5	2µM*	14µM*
O=C(N/N=C/c1cn(-c2ccccc2)nc1-c1cccnc1)c1ccc(F)cc1	-1	-6%	-10%	-14	2.8µM*	4µM*
CC(S(=O)(=O)c1ccccc1)S(=O)(=O)c1ccccc1	3	.	.	1	.	.
O=C(Cc1csc(Nc2nc(=S)[nH]c3ccccc23)n1)NCc1cccc(Cl)c1	-7	-2%	-2%	4	6.3µM*	?
CCN(CC)S(=O)(=O)c1cccc(C(=O)N/N=C/c2ccc(O)c(O)c2O)c1	-91*	-1%	?	-93*	-32%	-7%
Cc1ccc(NNC(=O)C(O)(c2cccc(C(F)(F)F)c2)c2cccc(C(F)(F)F)c2)cc1	2	9%	1%	8	?	?
FC(F)(F)c1cccc(NC(=S)NC(c2ccccc2)c2ccccc2)c1	2	?	10%	-26	7.1µM*	6.3µM*
O=C(COC(=O)C1CC1)Nc1c(Cl)cccc1C(F)(F)F	9	.	.	0	.	.
COc1ccc(OC)c(S(=O)(=O)N2CCCC(C(=O)NCc3cccnc3)C2)c1 (configuration not stated)	1	1%	.	2	?	-8%
CCNC(=O)C1(C)CCCN1C(=O)c1cc(C)on1 (configuration not stated)	7	.	.	1	.	.
SMILES	Six1-Eya2 blk	MBNL1-CUG inh	CBFb-RUNX1 inh	CtBP-E1A blk	RORgamma inh	Gal4-VP16 FLuc
COc1ccc(NC(=O)C2Cc3c(-c4cccc(C(C)=O)c4)ccnc3O2)cn1 (configuration not stated)	23	.	.	15	.	.
O=[N+]([O-])c1ccc(Sc2cc[n+]([O-])c3ccccc23)c([N+](=O)[O-])c1	-19	?	-3%	-2	11µM*	18µM*
CCN(Cc1ccccc1)S(=O)(=O)c1ccc(C(=O)Nc2nnc(-c3ccccc3OC)o2)cc1	-15	-4%	-4%	-16	0.2µM*	0.35µM*
O=C(N/N=C/c1cccc2nccnc12)c1ccncc1	-68*	?	.	-89*	?	-8%
Cc1ccc(C(=O)Nc2nnc(SCC(=O)N3CCCc4ccccc43)s2)cc1	1	?	1%	6	0.5µM*	1.3µM*
CCNC(=S)N/N=C/c1ccc(OCC(=O)Nc2ccc(C)cc2)cc1	-1	5%	-1%	-1	18µM*	?
C/C(=N\NC(=O)c1n[nH]c2c1CCC2)c1cccs1	2	18%	3%	1	2.5µM*	3.5µM*
S=C1NCN(Cc2ccccc2)CN1	1	.	8%	0	2%	0%
Cc1ccc(NC(=S)N(CCCN2CCCC2)Cc2cccn2Cc2ccc(Cl)cc2)cc1C	-23	-3%	-1%	-7	-17%	-1%
COc1cccc(-c2nnc3n2N=C(c2ccc(OC)cc2OC)CS3)c1	.	.	-19%	.	?	7.9µM*
Cn1c(=O)c(Nc2ccc(O)cc2)c2c3c(cccc31)C(=O)c1ccccc1-2	-77*	?	-3%	-73*	-31%	-8%
O=c1cc(-c2ccc(O)c(O)c2)oc2ccccc12	.	.	5%	.	3.2µM*	1%
CCC(=O)c1ccc(OCC(=O)Nc2nc(-c3cccnc3)cs2)cc1	-19	.	.	8	.	.
CC1=NN(C(=O)CSCc2ccccc2)C(O)(c2ccccc2)C1 (configuration not stated)	1	-7%	9%	-13	?	13µM*
CC1CCC(C(C)C)C(OC(=O)Cn2c(-c3ccc(Br)cc3)[n+](C)c3ccccc32)C1 (configuration not stated)	-14	-2%	-6%	.	?	?
O=C(N/N=C/c1c[nH]c2ccc(Br)cc12)c1ccncc1	-18	-5%	0%	-25	13µM*	?
C[C@H](NC(=O)c1[nH]cnc1C(=O)Nc1ccc(Cl)cc1)C(=O)OC(C)(C)C	3	-1%	5%	4	1µM*	1.4µM*
COc1ccc(/C=N/NC(=O)c2ccc(Br)cc2)c(OC)c1	2	.	-12%	-14	11µM*	-16%
O=C(Nc1ccncc1)Nc1ccccn1	-2	5%	8%	5	3%	2%
COc1ccc(CCCNC(=O)C2CCC(=O)N(CCc3cccc(F)c3)C2)cc1 (configuration not stated)	2	-6%	.	7	16%	-1%
CCc1ccc(C(=O)Nc2cc(C)on2)o1	-1	-9%	.	1	-11%	8%
